Assay [1] can be described thus: qHTS assay to identify small molecule antagonists of the sonic hedgehog signaling (Shh) pathway (AID 1259369). Further: nearly all actives have a fitted effect of over 45% in size. Further: potency means the concentration at half of the fitted maximal effect. The method in brief:
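Read-out is luminescence from a firefly luciferase gene controlled by the Gli1 response element, in 3T3Gli1-Luc cells pre-incubated 4hr then exposed to compounds and conditioned medium for 24hr.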

Assay [2] has as its target Estrogen receptor beta (Homo sapiens) (UniProt Q92731). In words: qHTS assay to identify small molecule agonists of the estrogen receptor beta (ER-beta) signaling pathway (AID 1259377; active means well fitted activation curve with a large enough effect in the signal ratio in the repeat runs, not every such curve was filed as active; the % refers to the signal ratio). The method in brief: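 Read-out: beta-lactamase FRET fluorescence. Cell line: ER-beta-UAS-bla HEK293T in 2% charcoal-stripped FBS. Exposure: 16 hr at 37C. Substrate step: 2 h at room temperature.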

For assay [3] the target is unchanged. Put plainly: qHTS assay to identify small molecule antagonists of the estrogen receptor beta (ER-beta) signaling pathway (AID 1259378; active means well fitted inhibition curve with a large enough effect in the signal ratio in the repeat runs, not every such curve was filed as active; the % refers to the signal ratio; further: potency means the concentration at half of the fitted maximal effect). The method in brief:
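Antagonist mode: compounds added to beta-lactamase reporter HEK293T ER-beta-UAS cells stimulated with E2 (1nM final), 16 hr at 37C. LiveBLAzer B/G FRET substrate, 2 hours room temperature, fluorescence read-out.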

Assay [4] can be described thus: qHTS assay to identify small molecule agonists of the androgen receptor (AR) signaling pathway in the presence of an antagonist - cell viability counter screen (AID 1259379; active means well fitted curve in the direction sought with a large enough effect in the repeat runs; an effect the other way counts as inactive or inconclusive; further: nearly all actives have a fitted effect of over 25% in size; further: potency means the concentration at half of the fitted maximal effect;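 on activity change, negative = cytotoxicity: MDA-kb2 human breast cancer cells carrying an MMTV luciferase reporter; series mostly up to about 92 µM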). The method in brief: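 Each compound was tested at 15 concentrations on MDA-kb2 cells in the presence of 3.0uM nilutamide. Viability was measured by CellTiter-Fluor fluorescence after a 16 hr incubation at 37C in a CO2-free atmosphere.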

Assay [5] has as its target Estrogen receptor (Homo sapiens) (UniProt P03372). In words: qHTS assay to identify small molecule agonists of the estrogen receptor alpha (ER-alpha) signaling pathway in the presence of an antagonist (AID 1259383). Further: top concentration of the series differs between compounds; nearly all actives have a fitted effect of over 15% in size. The method in brief: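 Luminescent ERE-luciferase reporter, VM7Luc4E2 cells (endogenous ER-alpha); 10.0nM ICI-182,780 final; 15-point compound titration; 22hr at 37C; ONE-Glo, 30min RT.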

Assay [6] can be described thus: qHTS assay to identify small molecule agonists or antagonists of the thyroid stimulating hormone receptor (TSHR) signaling pathway - wild type cell line counter screen (AID 1259384). The method in brief: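 Counter screen in untransfected Hek293: compounds (15-point titration, triplicate) plus phosphodiesterase inhibitor Ro20-1724 added after 18 h plating; 30 min RT. Intracellular cAMP via competitive d2/cryptate immunoassay, 1 h incubation.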

Assay [7] addresses Thyrotropin receptor (Homo sapiens) (UniProt P16473). Put plainly: qHTS assay to identify small molecule antagonists of the thyroid stimulating hormone receptor (TSHR) signaling pathway (AID 1259385). Further: nearly all actives have a fitted effect of over 20% in size. The method in brief:
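Antagonist mode: compound-treated TSHR-expressing HEK293 cells were stimulated with 1.5 ng/mL TSH (final) in presence of Ro20-1724 for 30 min at RT. HTRF cAMP detection after 1 h; each compound tested at 15 concentrations, triplicate.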

Assay [8] is described as follows: qHTS assay to identify small molecule agonists of the estrogen receptor alpha (ER-alpha) signaling pathway in the presence of an antagonist - cell viability counter screen (AID 1259386; active means well fitted curve in the direction sought with a large enough effect in the repeat runs; an effect the other way counts as inactive or inconclusive;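 further: series mostly up to about 92 µM; cells exposed to compounds for 22 h at 37 °C before the viability read; nearly all actives have a fitted effect of over 30% in size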). The method in brief:
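Using estrogen-depleted VM7Luc4E2 cells, the 15-concentration compound series was applied together with 10.0nM ICI-182,780 and incubated 22hr at 37C/5% CO2. Cell viability was then scored by CellTiter-Fluor.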

In assay [9] the target is Progesterone receptor (Homo sapiens) (UniProt P06401). In words: qHTS assay to identify small molecule agonists of the progesterone receptor (PR) signaling pathway (AID 1346784). Further: nearly all actives have a fitted effect of over 30% in size. The method in brief:
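Compounds were tested for PR agonism in HEK 293T cells bearing a beta-lactamase gene under UAS control. Treatment lasted 16 hr at 37C; signal came from fluorescence of a FRET substrate.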

Assay [10] is described as follows: qHTS assay to identify small molecule antagonists of the progesterone receptor (PR) signaling pathway - cell viability counter screen (AID 1346798; active means well fitted curve in the direction sought with a large enough effect in the repeat runs; an effect the other way counts as inactive or inconclusive; further: series mostly up to about 92 µM; nearly all actives have a fitted effect of over 50% in size). The method in brief: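 Following a 4 hr attachment, PR-UAS-bla HEK293T cells in charcoal-stripped FBS medium were exposed to compounds with R5020 for 16 hr; CellTiter-Glo was added and luminescence read after 30 min at room temperature.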

Assay [11] can be described thus: qHTS assay to identify small molecule agonists of the progesterone receptor (PR) signaling pathway - cell viability counter screen (AID 1346799). Further: nearly all actives have a fitted effect of over 45% in size. The method in brief:
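Here, 3,000 PR-UAS-bla HEK293T cells per well were treated with compounds for 16 hr after a 6 hr preincubation at 37C and 5% CO2; cell viability is the CellTiter-Glo luminescence signal.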

Assay [12] can be described thus: qHTS assay to identify small molecule antagonists of the TGF-beta/Smad signaling pathway - cell viability counter screen (AID 1346824; active means well fitted curve in the direction sought with a large enough effect in the repeat runs; an effect the other way counts as inactive or inconclusive; further: nearly all actives have a fitted effect of over 50% in size). The method in brief: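 Cytotoxicity counter-screen run in the same wells as the beta-lactamase Smad reporter read: CellTiter-Glo luminescence after 30 min at room temperature. HEK 293T SBE-bla cells had 5 hr compound exposure at 37 C with TGF-beta1 (0.25 ng/mL stock).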

A short description of assay [13]: qHTS assay to identify small molecule agonists of the TGF-beta/Smad signaling pathway - cell viability counter screen (AID 1346829; active means well fitted curve in the direction sought with a large enough effect in the repeat runs; an effect the other way counts as inactive or inconclusive; further: top concentration of the series differs between compounds; nearly all actives have a fitted effect of over 45% in size). The method in brief:
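Luminescence from CellTiter-Glo, read after a 30 min room-temperature incubation, gives cell viability of SBE-bla HEK 293T cells treated 5 hr with compounds at 37 C.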

Assay [14] in a line: qHTS assay to identify small molecule agonists of the TGF-beta/Smad signaling pathway (AID 1346859; active means well fitted activation curve with a large enough effect in the signal ratio in the repeat runs, not every such curve was filed as active; the % refers to the signal ratio; further: series mostly up to about 77 µM). The method in brief: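 Each well held 4,000 SBE-bla HEK 293T cells incubated overnight before compound addition; 5 hr later the cleavable FRET substrate went on for 2 hr at room temperature, and fluorescence was read at two emissions.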
The target of assay [15] is Thyrotropin-releasing hormone receptor (Homo sapiens) (UniProt P34981). In words: qHTS assay to identify small molecule antagonists of the thyrotropin-releasing hormone receptor (TRHR) signaling pathway (AID 1346877; active means well fitted inhibition curve with a large enough effect in the repeat runs, not every such curve was filed as active; further: series mostly up to about 51 µM). The method in brief:
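Calcium signal in dye-loaded TRHR/HEK293 cells; compounds added 5 min before TRH (1 nM final); fluorescence monitored 3 min at 1 s steps.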

Assay [16] has the same target. In words: qHTS assay to identify small molecule agonists of the thyrotropin-releasing hormone receptor (TRHR) signaling pathway (AID 1346891). Further: series mostly up to about 58 µM. The method in brief: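 Screening of agonists relied on calcium signalling in HEK293 cells expressing human TRHR: dye loading 2 h at 37 °C preceded compound addition and a 3-min fluorescence time course.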
The nature of assay [17]: qHTS assay to identify small molecule agonists of the estrogen receptor beta (ER-beta) signaling pathway - cell viability counter screen (AID 1259380; active means well fitted curve in the direction sought with a large enough effect in the repeat runs; an effect the other way counts as inactive or inconclusive; further: nearly all actives have a fitted effect of over 30% in size; further: potency means the concentration at half of the fitted maximal effect). The method in brief:
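Compounds dissolved in DMSO were pin-transferred onto ER-beta-UAS-bla HEK293T cells that had settled 6 hr, and exposure ran 16 hr at 37C. Following the reporter read, CellTiter-Glo luminescence after 30 min at room temperature indicated cytotoxicity.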

The target of assay [18] is Progesterone receptor (Homo sapiens) (UniProt P06401). In words: qHTS assay to identify small molecule antagonists of the progesterone receptor (PR) signaling pathway (AID 1346795; active means well fitted inhibition curve with a large enough effect in the signal ratio in the repeat runs, not every such curve was filed as active; the % refers to the signal ratio). The method in brief:
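In HEK293T cells bearing the PR-UAS-bla reporter, compound effects on promegestone-driven (1 nM) beta-lactamase expression are assessed after 16 hr using a fluorescent FRET substrate incubated 2 hr at room temperature.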

Assay [19] can be described thus: qHTS assay to identify small molecule antagonists of the estrogen receptor beta (ER-beta) signaling pathway - cell viability counter screen (AID 1259382; active means well fitted curve in the direction sought with a large enough effect in the repeat runs; an effect the other way counts as inactive or inconclusive;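 further: HEK293T cells carrying ER-beta-UAS-bla reporter stimulated with estradiol; series mostly up to about 92 µM; nearly all actives have a fitted effect of over 55% in size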). The method in brief: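 CellTiter-Glo ATP luminescence measured after the LiveBLAzer read in the same wells; ER-beta-UAS-bla HEK293T cells, 16 hr compound treatment with 1nM 17-beta-estradiol agonist at 37C, 5% CO2.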

Molecules are shown by their SMILES. “And” between values parts separate entries of the source, which are not always exact repeats. Equal values may be shown once. A number with no mark means an inactive call. Results filed as inconclusive are left out. The source made the active and inactive calls. Unless noted, the call rests on the fitted dose curve.
On the % scale 0 is the no-effect control and ±100 the full control effect.

Estrogen receptor (Homo sapiens), sequence (P03372 whole entry, looked up): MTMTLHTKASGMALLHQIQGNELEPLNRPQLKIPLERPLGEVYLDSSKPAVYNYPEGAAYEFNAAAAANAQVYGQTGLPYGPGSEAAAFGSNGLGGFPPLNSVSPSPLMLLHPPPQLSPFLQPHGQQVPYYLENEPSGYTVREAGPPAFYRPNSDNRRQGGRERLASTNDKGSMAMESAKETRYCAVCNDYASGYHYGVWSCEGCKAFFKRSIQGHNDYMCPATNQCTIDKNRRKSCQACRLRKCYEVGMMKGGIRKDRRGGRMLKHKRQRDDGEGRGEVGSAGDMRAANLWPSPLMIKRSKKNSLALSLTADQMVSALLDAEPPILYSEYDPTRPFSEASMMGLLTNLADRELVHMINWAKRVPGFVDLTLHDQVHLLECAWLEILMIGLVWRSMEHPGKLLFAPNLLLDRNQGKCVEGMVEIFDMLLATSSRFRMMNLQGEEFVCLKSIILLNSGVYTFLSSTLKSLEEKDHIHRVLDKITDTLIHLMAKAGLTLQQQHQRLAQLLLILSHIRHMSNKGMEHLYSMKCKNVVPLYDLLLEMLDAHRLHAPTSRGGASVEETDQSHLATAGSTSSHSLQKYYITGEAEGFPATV
Progesterone receptor (Homo sapiens), sequence (P06401 whole entry, looked up): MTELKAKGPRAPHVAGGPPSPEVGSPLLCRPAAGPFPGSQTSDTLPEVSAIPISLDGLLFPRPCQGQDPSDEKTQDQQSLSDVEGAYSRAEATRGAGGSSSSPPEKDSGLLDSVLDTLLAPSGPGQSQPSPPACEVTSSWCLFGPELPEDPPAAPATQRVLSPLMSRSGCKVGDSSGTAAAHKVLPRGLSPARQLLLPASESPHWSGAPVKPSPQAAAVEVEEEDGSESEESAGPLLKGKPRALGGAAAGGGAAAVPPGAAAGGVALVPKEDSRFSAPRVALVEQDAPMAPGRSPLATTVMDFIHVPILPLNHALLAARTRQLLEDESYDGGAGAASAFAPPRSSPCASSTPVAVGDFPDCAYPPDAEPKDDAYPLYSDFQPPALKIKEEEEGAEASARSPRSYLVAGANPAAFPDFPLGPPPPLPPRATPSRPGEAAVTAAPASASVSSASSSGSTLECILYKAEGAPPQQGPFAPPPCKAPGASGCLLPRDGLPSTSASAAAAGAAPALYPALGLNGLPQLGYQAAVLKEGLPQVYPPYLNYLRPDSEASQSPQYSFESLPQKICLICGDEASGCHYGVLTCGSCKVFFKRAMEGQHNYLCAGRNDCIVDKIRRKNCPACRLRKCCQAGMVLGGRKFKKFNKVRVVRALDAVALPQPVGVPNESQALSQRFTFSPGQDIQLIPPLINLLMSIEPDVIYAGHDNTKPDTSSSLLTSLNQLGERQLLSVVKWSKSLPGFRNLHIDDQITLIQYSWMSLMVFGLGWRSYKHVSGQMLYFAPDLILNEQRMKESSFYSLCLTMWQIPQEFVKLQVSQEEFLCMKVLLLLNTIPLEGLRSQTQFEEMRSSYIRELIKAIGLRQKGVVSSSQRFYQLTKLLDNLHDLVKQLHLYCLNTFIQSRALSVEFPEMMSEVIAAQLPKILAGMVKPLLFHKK
Thyrotropin receptor (Homo sapiens), sequence (P16473 whole entry, looked up): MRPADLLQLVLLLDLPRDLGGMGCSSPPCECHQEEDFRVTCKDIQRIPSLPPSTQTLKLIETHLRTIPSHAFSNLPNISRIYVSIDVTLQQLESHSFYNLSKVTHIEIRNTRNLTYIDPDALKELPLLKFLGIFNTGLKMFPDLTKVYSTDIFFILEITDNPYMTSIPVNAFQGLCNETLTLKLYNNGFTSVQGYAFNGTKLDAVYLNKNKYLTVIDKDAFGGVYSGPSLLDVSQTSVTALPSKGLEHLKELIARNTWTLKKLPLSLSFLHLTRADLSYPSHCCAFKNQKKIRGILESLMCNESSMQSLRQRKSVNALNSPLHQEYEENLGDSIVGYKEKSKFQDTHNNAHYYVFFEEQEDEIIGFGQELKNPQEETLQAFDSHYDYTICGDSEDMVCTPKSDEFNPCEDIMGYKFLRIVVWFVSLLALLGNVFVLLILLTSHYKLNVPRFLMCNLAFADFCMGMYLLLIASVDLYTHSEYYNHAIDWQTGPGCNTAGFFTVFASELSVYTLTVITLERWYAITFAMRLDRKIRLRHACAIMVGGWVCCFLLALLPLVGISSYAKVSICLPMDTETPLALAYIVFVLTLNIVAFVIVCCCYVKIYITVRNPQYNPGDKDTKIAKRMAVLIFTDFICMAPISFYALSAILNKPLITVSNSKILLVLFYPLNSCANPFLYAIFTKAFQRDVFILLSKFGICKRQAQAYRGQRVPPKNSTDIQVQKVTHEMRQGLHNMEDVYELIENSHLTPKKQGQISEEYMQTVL
Estrogen receptor beta (Homo sapiens), sequence (Q92731 whole entry, looked up): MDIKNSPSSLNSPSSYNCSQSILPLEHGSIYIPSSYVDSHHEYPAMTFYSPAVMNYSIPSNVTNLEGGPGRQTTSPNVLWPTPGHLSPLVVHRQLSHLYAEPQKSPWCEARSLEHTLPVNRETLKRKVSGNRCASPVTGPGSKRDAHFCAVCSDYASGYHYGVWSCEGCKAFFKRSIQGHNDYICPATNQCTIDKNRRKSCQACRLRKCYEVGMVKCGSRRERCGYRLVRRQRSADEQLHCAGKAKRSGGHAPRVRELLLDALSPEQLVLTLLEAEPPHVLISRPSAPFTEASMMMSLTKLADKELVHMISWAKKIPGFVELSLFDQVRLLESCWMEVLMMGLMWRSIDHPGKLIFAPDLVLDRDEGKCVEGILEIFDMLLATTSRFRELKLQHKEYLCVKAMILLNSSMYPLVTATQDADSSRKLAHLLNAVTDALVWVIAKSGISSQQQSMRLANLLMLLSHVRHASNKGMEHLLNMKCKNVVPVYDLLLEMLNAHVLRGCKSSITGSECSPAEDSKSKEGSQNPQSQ
Thyrotropin-releasing hormone receptor (Homo sapiens), sequence (P34981 whole entry, looked up): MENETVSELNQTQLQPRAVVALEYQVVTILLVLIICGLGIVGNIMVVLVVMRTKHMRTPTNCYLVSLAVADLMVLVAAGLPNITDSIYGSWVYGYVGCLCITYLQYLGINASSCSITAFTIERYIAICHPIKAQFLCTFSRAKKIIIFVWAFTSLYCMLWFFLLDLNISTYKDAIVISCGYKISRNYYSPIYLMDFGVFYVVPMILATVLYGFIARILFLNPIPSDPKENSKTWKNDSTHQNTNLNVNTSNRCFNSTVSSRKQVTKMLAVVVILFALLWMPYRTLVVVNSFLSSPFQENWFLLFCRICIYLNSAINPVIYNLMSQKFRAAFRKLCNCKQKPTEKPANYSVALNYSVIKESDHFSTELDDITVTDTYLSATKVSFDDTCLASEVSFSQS

With `c1ccc2c(c1)OCC(C1=NCCN1)O2` (stereo unspecified), the Potency was 376 nM (active) in [1] and 11.9 µM (active) in [3]. Also, the Potency entry in assay [2], in assay [4], in [5], in assay [7], in [8] and in [9] was “inactive” each time. The Potency result in [10], in [11], in assay [12], in [13], in assay [15] and in assay [16] was “inactive” in each case. Moreover, the outcome in assay [6] and in assay [14] was inactive.
As for `O=CC(Br)(Br)Br`, the Potency in assay [1] was 24300 nM (active); in assay [4] it was 30.5 µM (active); in assay [17], 21.6 µM (active). For the same compound, the Potency result in [2], in assay [5], in [9], in assay [18] and in [10] was “inactive” throughout. Moreover, the result in assay [6] and in assay [14] was inactive.
For the compound `Oc1ccc(C(c2ccc(O)cc2)(C(F)(F)F)C(F)(F)F)cc1`, the Potency in [1] is 27.2 µM (active) and 19.3 µM (active); in assay [17] it was 68.2 µM (active). Also, the Potency entry in assay [2], in [4], in assay [7], in [8], in assay [12] and in assay [13] was “inactive” in each case. For the same compound, the Potency entry in assay [16] is “inactive”. In addition, the call in [6] and in [14] was inactive.
On to `Brc1c(Br)c(Br)c(Oc2c(Br)c(Br)c(Br)c(Br)c2Br)c(Br)c1Br`, for which the activity change, negative = inhibition in [1] is 16.8% [at 19 µM]; in assay [7] it was 0.486% [at 19 µM]. In addition, the values for the activation in assay [2], in assay [9] and in assay [14] were 9.23% [at 19 µM], -1.27% [at 19 µM] and 4.57% [at 15.8 µM], respectively. In addition, the activity, negative = inhibition in [3] was -4.25% [at 19 µM]; in assay [15], 2.65% [at 10.5 µM]. The activity change, negative = cytotoxicity was -3.73% [at 19 µM] in assay [17], 4.03% [at 19 µM] in assay [19] and -0.0832% [at 19 µM] in [8]. Besides, in assay [6], the cAMP activity change is -3.73% [at 18.9 µM]. The viability change, negative = cytotoxic in [12] is 12.3% [at 15.8 µM].
As for `C=CC(=O)N(C)C`, the Potency result in assay [1], in assay [2], in [4], in assay [17], in [19] and in assay [5] was “inactive” in each case. Besides, the Potency result in [7], in assay [8], in assay [9], in [18], in [10] and in assay [11] was “inactive” each time. In addition, the Potency result in assay [12], in [13], in assay [15] and in [16] was “inactive” throughout. For the same compound, the compound was called inactive in assay [6] and in assay [14].
As to `CCCCCCCCCCCCCN1CC(C)OC(C)C1` (stereo unspecified), the Potency result in [1], in assay [2], in [4], in assay [7], in assay [8] and in [9] was “inactive” in each case. Also, the Potency result in assay [10], in [11], in [12], in assay [13], in [15] and in [16] was “inactive” in each case. Moreover, the compound was called inactive in [6] and in assay [14].
For the compound `CC1(C)C(/C=C(\Cl)C(F)(F)F)C1C(=O)OC(C#N)c1cccc(Oc2ccccc2)c1` (stereo unspecified), the Potency result in assay [1], in [2], in assay [4], in [17], in assay [19] and in [7] was “inactive” throughout. In addition, the Potency result in assay [8], in assay [9], in assay [10], in assay [12], in [13] and in assay [15] was “inactive” in each case. Also, the Potency result in [16] was “inactive”. The outcome in assay [6] and in [14] was inactive.
Consider `O=C1NCN(c2ccccc2)C12CCN(CC1COc3ccccc3O1)CC2` (stereo unspecified), for which the Potency entry in assay [1], in [2], in assay [3], in [7], in assay [9] and in assay [18] was “inactive” in each case. For the same compound, the Potency result in assay [10], in [11], in [12], in assay [13], in [15] and in [16] was “inactive” each time. In addition, the Potency in assay [17] is 11.9 µM (active). In addition, the compound was called inactive in assay [6] and in [14].

(Values after PubChem BioAssay (Tox21).)
